Our source for the residual activity values is ChEMBL document CHEMBL2218924, “A broad activity screen in support of a chemogenomic map for kinase signalling research and drug discovery” (Biochem J, 2013).

Molecules are shown by their SMILES.

Experiment [1] has as its target T1, Serine/threonine-protein kinase TBK1 (Homo sapiens) (UniProt Q9UHD2).
T1 sequence (whole entry): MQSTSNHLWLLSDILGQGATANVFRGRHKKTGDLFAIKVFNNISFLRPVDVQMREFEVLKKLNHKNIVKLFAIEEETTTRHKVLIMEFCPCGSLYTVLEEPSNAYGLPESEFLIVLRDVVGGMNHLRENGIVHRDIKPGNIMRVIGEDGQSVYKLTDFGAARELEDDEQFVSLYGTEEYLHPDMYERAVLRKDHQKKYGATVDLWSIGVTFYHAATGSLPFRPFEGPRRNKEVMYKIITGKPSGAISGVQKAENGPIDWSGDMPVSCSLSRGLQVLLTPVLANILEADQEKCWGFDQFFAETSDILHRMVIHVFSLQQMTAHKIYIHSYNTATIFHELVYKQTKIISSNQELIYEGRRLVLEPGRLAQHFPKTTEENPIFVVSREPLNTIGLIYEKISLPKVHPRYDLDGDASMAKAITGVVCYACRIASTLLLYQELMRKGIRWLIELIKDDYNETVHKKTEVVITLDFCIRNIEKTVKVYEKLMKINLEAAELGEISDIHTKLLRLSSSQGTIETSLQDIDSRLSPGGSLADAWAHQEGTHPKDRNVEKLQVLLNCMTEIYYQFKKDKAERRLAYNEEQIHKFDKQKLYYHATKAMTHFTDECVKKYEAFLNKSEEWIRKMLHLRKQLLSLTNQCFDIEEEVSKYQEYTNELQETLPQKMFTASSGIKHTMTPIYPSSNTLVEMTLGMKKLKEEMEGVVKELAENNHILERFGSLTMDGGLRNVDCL
The following applies: at 1 µM.

In experiment [2] the target is T1, Serine/threonine-protein kinase TBK1 (Homo sapiens). The conditions noted are these: at 10 µM.
The target in experiment [3] is T2, TGF-beta receptor type-1 (Homo sapiens) (UniProt P36897).
T2 sequence (whole entry): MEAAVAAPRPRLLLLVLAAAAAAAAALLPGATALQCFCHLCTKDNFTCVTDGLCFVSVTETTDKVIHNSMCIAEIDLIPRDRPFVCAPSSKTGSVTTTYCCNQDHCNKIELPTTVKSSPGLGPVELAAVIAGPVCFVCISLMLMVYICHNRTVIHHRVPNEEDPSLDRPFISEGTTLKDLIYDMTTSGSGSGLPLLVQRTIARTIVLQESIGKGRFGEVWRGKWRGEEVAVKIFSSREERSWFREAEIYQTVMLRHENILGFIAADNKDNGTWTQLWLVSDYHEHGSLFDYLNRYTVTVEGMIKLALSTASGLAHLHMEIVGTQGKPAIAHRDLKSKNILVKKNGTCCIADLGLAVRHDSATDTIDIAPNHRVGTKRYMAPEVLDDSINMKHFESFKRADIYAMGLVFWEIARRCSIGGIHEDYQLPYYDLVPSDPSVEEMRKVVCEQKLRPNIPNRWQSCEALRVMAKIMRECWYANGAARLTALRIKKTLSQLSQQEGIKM
The following applies: at 1 µM.

The target of experiment [4] is T2, TGF-beta receptor type-1 (Homo sapiens). The following applies: at 10 µM.
Experiment [5] addresses Insulin-like growth factor 1 receptor (Homo sapiens) (UniProt P08069). The following applies: at 1 µM.
Experiment [6] shares this target. The following applies: at 10 µM.
Experiment [7] has as its target T3, Inhibitor of nuclear factor kappa-B kinase subunit alpha (Homo sapiens) (UniProt O15111).
T3 sequence (whole entry): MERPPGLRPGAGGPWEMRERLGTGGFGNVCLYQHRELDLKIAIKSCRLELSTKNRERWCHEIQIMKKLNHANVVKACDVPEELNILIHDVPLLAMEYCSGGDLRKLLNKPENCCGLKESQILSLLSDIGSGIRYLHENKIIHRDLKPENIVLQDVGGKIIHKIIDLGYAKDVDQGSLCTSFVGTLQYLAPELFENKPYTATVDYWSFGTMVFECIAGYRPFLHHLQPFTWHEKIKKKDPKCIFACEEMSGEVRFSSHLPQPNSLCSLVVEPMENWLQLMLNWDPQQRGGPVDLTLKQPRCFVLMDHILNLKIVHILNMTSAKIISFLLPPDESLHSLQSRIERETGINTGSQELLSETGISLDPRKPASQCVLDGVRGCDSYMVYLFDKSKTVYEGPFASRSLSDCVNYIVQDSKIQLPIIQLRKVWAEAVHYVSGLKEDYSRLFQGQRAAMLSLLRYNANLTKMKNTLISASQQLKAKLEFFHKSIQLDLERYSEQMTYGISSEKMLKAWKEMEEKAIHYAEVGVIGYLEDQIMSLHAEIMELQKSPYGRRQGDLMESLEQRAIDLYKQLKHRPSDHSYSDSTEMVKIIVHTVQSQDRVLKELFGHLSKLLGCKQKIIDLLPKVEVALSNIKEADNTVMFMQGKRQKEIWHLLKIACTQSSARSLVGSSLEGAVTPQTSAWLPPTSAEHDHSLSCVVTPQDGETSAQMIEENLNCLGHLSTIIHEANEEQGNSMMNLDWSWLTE
The conditions noted are these: at 1 µM.

Experiment [8] has as its target T3, Inhibitor of nuclear factor kappa-B kinase subunit alpha (Homo sapiens). The conditions noted are these: at 10 µM.
Experiment [9] addresses T4, Inhibitor of nuclear factor kappa-B kinase subunit beta (Homo sapiens) (UniProt O14920).
T4 sequence (whole entry): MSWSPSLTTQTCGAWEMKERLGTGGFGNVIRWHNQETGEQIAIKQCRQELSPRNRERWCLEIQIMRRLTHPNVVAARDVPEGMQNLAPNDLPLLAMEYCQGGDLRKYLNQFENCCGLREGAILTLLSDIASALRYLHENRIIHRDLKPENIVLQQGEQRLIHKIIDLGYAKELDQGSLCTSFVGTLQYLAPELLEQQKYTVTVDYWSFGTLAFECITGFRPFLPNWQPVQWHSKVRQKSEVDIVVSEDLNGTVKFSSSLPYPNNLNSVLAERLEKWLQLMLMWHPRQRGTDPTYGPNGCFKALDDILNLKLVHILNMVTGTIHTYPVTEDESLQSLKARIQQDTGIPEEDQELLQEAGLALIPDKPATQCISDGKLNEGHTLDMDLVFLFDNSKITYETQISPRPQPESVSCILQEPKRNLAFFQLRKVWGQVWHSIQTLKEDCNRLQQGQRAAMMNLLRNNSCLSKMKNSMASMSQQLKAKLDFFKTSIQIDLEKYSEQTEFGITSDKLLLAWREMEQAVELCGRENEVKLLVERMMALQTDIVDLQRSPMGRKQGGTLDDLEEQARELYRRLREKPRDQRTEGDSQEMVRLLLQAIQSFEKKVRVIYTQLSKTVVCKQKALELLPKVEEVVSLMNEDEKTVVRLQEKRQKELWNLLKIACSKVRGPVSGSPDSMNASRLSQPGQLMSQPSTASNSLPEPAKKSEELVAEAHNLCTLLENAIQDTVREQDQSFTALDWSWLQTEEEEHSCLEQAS
The following applies: at 10 µM.

Experiment [10] deals with Insulin receptor (Homo sapiens) (UniProt P06213). The conditions noted are these: at 1 µM.
Sequence of Insulin receptor (Homo sapiens) (P06213 28-758 limits assumed): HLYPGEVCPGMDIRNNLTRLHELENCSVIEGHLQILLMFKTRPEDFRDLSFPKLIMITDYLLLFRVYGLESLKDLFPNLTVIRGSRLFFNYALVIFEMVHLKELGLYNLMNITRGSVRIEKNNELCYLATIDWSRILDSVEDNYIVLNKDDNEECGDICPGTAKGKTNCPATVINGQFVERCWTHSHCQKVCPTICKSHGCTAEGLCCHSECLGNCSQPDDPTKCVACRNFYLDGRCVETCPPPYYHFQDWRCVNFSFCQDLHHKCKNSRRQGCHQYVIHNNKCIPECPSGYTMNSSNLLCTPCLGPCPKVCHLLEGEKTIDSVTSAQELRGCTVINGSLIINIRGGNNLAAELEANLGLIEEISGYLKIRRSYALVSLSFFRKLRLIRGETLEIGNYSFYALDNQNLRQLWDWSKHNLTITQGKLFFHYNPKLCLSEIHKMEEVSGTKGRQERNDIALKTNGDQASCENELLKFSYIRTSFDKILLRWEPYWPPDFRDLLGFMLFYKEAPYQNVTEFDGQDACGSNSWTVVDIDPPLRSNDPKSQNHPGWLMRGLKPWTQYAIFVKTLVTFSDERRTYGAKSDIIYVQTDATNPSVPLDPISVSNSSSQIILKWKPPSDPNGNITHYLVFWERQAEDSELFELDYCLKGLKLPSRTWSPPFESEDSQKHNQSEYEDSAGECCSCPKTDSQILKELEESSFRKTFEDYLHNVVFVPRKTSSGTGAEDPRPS
Sequence of Insulin receptor (Homo sapiens) (P06213 763-1382 limits assumed): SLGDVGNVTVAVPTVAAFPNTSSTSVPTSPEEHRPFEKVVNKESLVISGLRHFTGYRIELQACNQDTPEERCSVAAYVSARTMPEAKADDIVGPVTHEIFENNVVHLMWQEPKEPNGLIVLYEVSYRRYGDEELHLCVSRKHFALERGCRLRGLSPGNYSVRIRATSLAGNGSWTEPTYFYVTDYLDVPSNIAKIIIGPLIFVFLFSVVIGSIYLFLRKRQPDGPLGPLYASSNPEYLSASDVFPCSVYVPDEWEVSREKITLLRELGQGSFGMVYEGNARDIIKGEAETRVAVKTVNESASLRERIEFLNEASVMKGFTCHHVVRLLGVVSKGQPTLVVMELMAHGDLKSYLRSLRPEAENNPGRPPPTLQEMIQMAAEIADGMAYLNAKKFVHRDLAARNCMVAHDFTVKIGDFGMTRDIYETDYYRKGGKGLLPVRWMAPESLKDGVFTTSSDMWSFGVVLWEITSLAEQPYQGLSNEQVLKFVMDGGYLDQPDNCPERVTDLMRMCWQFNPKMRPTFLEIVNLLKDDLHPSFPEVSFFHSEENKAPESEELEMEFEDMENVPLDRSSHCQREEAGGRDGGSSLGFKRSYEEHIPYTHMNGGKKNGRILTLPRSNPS

Sequence of Insulin-like growth factor 1 receptor (Homo sapiens) (P08069 31-736 limits assumed): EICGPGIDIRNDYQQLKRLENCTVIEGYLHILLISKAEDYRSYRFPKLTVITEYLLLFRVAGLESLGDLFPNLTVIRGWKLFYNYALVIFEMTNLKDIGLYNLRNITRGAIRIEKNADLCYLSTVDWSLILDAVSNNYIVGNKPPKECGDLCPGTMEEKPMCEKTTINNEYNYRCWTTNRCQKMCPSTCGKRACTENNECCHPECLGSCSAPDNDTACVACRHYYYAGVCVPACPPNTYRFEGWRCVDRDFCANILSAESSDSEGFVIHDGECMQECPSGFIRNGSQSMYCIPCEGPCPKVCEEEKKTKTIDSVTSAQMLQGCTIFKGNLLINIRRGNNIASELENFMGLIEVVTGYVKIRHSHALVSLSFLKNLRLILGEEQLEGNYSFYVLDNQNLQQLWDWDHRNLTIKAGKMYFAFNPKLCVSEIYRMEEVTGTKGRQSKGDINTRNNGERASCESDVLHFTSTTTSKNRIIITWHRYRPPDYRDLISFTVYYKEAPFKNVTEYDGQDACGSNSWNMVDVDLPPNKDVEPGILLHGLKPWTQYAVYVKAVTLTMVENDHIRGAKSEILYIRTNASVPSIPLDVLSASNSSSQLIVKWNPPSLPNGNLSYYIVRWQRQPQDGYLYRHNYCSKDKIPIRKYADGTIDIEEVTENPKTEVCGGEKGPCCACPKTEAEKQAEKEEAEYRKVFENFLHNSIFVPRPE
Sequence of Insulin-like growth factor 1 receptor (Homo sapiens) (P08069 741-1367 limits assumed): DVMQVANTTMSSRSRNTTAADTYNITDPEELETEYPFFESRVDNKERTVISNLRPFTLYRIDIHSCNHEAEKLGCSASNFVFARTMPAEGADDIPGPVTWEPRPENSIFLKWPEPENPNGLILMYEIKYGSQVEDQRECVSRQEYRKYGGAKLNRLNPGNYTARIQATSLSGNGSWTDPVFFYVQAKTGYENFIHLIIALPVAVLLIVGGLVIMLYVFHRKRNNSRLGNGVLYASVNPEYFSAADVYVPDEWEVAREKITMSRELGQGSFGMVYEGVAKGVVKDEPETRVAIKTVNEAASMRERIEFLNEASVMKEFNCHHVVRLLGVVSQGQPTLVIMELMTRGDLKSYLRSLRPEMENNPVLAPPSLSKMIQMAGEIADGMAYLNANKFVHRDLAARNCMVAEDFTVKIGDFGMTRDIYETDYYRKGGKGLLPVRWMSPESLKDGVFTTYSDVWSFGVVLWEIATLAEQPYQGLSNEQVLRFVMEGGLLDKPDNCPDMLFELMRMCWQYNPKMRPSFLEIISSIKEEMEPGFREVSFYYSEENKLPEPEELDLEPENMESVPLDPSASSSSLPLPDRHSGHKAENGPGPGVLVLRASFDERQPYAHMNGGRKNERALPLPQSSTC

Consider `O=C(CCCc1ccc(-c2ccccc2F)cc1)Nc1ccc(O)cc1`, for which the residual activity in experiment [1] was determined as 90%; in experiment [2], 73%; in experiment [3], 108%; in experiment [4] it was 112%; in experiment [5], 100%; in [6], 92%. Besides, the residual activity in [7] came out at 101%; in experiment [8] it was 129%; in [9], 101%; in experiment [10], 112%.
